Nrf2 inh: inhibitors of Nrf2 signaling. 360,000 tested, 2.1% active. Potency, µM (top dose mostly 46 µM), without a hit: top-dose activity change, negative = inhibition, actives largely listed as inhibitors. A549 ARE-Fluc reporter, luciferase luminescence, 18-24 h; also: % is scaled to controls: 0 for no effect and ±100 for the full control effect; nearly all actives have a fitted effect of over 60% in size
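Two sequential reads on A549 ARE_Fluc cells exposed to compound for 18-24 h: a CellTiter-Fluor fluorescence read for viability, then a luciferase luminescence read for Nrf2/ARE activity.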
Nrf2 activator: Nrf2 pathway activation; Potency, µM (doses to about 46.1 µM), inactives show at the highest dose activation, most hits filed as activators; AID 624171; 410,000 tested, 0.31% active; AREc32 ARE-luciferase reporter (MCF7-derived line), luminescence, 24 h; also: % of control where 0% means no effect; nearly all actives have a fitted effect of over 65% in size
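AREc32 cells carrying an ARE-driven firefly luciferase, 1000 cells/well in OPTI-MEM with 5% FBS, dosed after overnight attachment and incubated 24 hr at 37 deg C. Steady-Glo luminescence read after 30 min at RT.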
A549 tox: A549 cytotoxicity, counter-screen for Nrf2 inhibitors; A549 ARE-Fluc cells, CellTiter-Fluor viability, 18-24 h; 390,000 tested, 0.16% active; Potency, µM (series often up to 46 µM), inactives show at the highest dose activity change, negative = cytotoxicity, most hits filed as inhibitors; also: % is scaled to controls: 0 for no effect and ±100 for the full control effect
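Cytotoxicity counterscreen: CellTiter-Fluor fluorescence was measured in A549 ARE_Fluc cells after 18-24 h of compound exposure in a concentration series. The subsequent BugLite luminescent read reports ARE-luciferase activity.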
Pin1 inhibitor: inhibitors of human Pin1 | Q13526 | Pin1 FP peptide displacement, HiFluor488, 10 min | Potency, µM (doses to about 115 µM), inactives show top-dose activity, negative = inhibition, usual class: inhibitors | 390,000 tested, 0.009% active; active = well fitted inhibition curve with a large enough effect in the polarisation, with a control signal flat, not every such curve was filed as active; inconclusive = small, poorly fitted or top-dose-only effect, or effect the other way, or a change in a side signal; inactive = no such curve, though single readings can be large or run the other way; the % refers to the polarisation; also: % is scaled to controls: 0 for no effect and ±100 for the full control effect
Target sequence (Q13526 whole entry, looked up): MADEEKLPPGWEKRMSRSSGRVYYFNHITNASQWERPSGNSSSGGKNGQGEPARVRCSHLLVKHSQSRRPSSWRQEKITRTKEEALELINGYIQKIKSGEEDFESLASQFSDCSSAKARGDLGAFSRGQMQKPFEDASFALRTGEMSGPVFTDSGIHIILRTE
An asterisk follows results filed as active; ? = inconclusive; . = not tested or not shown; [ ] = another dose, or the depositor's remark. Compounds with a hit are over-represented: about 2.2% of the library has one in this group of screens. Unless noted, calls follow the shape of the dose curve; as a rule, active = well fitted curve in the direction sought with a large enough effect; inconclusive = small, poorly fitted or top-dose-only effect, or another doubt; inactive = no such curve, though single readings can be large; an effect the other way counts as inactive or inconclusive. Potency is read from the fitted curve at half-maximal effect.

SMILES	Nrf2 inh	Nrf2 activator	A549 tox	Pin1 inhibitor
Cc1ccc(CNC(=S)NC2CCC(C(C)(C)C)CC2)cc1 (stereo not given)	20.6µM*	-1.8%	-22.9%	2.7%
O=C(Nc1ccc(C(F)(F)F)cc1)N1CCN(c2ccnc3cc(Cl)ccc23)CC1	18.4µM*	9.6%	?	2.0%
Cc1c(CN(C)C(=O)CSc2nc(-c3ccco3)cc(C(F)(F)F)n2)cnn1C	16.4µM*	0.2%	-17.9%	8.1%
O=C(Nc1ccc(S(=O)(=O)Nc2ccccc2)cc1)c1ccc(CN2CCOCC2)cc1	4.11µM*	0.3%	-4.5%	0.3%
COc1ccc(-c2nc3cc(NC(=O)CSc4ccc(C)cc4)ccc3o2)cc1	2.1%	-1.2%	-20.3%	23.8%
COc1ccc(SCC(Cc2ccccc2)N2CCN(CCc3ccccc3)CCC2=O)cc1 (stereo not given)	2.1%	.	-4.5%	23.6%
Cc1ccc2occ(CC(=O)Nc3ccc(S(=O)(=O)N4CCCC(C)C4)cc3)c2c1 (stereo not given)	20.6µM*	0.2%	-25.0%	22.3%
Cc1ccc2c(c1C)NC(=O)CC2c1ccc(Cl)cc1Cl (stereo not given)	-25.1%	5.6%	1.2%	2.2%
O=C1Cc2cc(S(=O)(=O)N3CCN(c4ccc(Cl)cc4)CC3)ccc2N1	-8.4%[92.2 µM]	.	15.0%[92.2 µM]	-7.8%[230 µM]
CCN1C(=O)S/C(=C/c2ccc(Sc3nc4ccccc4[nH]3)o2)C1=O	20.6µM*	8.1%	-7.9%	30.6%
Cc1noc(C)c1-c1ccc2ncnc(NCc3ccco3)c2c1	-22.3%	.	2.7%	-4.7%
CCN1CCN(C(=O)c2cc(COc3ccc4ncccc4c3)on2)CC1	20.6µM*	0.1%	-11.9%	-3.3%
CCc1cc(C=C(Cl)Cl)oc(=O)c1C	-13.6%	14.1µM*	-19.9%	-0.4%
Cc1ccn2c(NCc3ccco3)c(-c3ccccc3)nc2c1	?	.	-1.0%	-2.7%
CCCN(CC(=O)Nc1cc(Cl)ccc1Cl)C(=O)/C=C/c1ccco1	-18.9%	11.2µM*	1.5%	-1.0%
CC(C)(C)NC(=O)C(c1ccc(-c2ccccc2)cc1)N(C[C@H]1CC[C@@H]([C@@H]2CC[C@H](CO)O2)O1)C(=O)c1cccc(Cl)c1 (stereo not given in full)	23.1µM*	-0.1%	?	?
O=C(c1cccc(S(=O)(=O)N2CCN(c3ccccc3)CC2)c1)N1CCCC(C(F)(F)F)C1 (stereo not given)	13µM*	-0.6%	-18.6%	-1.1%
COc1ccc(-n2c(=S)[nH]c3cc(C(=O)Nc4ccc(OC)c(OC)c4)ccc3c2=O)cc1	3.7%	1.1%	-1.7%	-2.9%
CC(C)c1ccc(C2=NC(c3ccncc3)=Nc3ccc(F)cc3N2)cc1	-9.2%	5.0%	7.0%	-5.5%
O=C(NNc1ncnc2sccc12)c1ccc(Cl)cc1	?	8.8%	-6.2%	2.4%
O=S(=O)(c1ccc2c(c1)nc(COc1ccc(Cl)cc1)n2CC1CCCO1)N1CCOCC1 (stereo not given)	10.3µM*	2.0%	-19.5%	14.9%
Cc1[nH]c2ccccc2c1N=Nc1ccc(F)cc1	25.9µM*	?	?	-9.1%
COc1ccc(-c2noc(CSc3nc(N)c(-c4ccccc4)c(=O)[nH]3)n2)cc1OC	7.6%	0.6%	-0.1%	3.1%
O=C(CCN1C(=O)/C(=C/c2ccccc2Cl)SC1=S)Nc1ccccc1C(=O)O	-1.8%	?	0.6%	?
CC1CC2C3CCC4=CC(=O)CCC4(C)C3CCC2(C)C1(O)C(=O)CO (stereo not given)	0.651µM*	4.3%	-4.5%	-2.0%
SMILES	Nrf2 inh	Nrf2 activator	A549 tox	Pin1 inhibitor
CCn1nnnc1NCc1ccc(OCc2ccc(F)cc2Cl)c(OC)c1	20.6µM*	0.1%	-6.7%	2.5%
O=C(COc1ccccc1[N+](=O)[O-])Nc1ccc(N2CCN(C(=O)c3cccs3)CC2)cc1	5.8µM*	3.5%	-12.8%	-1.2%
COc1ccc(CCc2nc(-c3ccc(-n4cccc4)cc3)no2)cc1	16.4µM*	0.0%	-10.1%	4.7%
Cc1cc(NC(=O)CSc2ncnc3sccc23)no1	-4.7%	8.4%	5.6%	4.1%
Cc1cccc2sc(NC(=O)c3ccc(Cl)s3)nc12	20.1%	7.08µM*	7.1%	3.2%
C=CCNC(=S)N/N=C/c1ccc(C)cc1C	18.4µM*	14.1%	-3.0%	?
COc1ccc(NS(=O)(=O)c2ccc3c(c2)[C@H]2C=CC[C@H]2[C@@H](c2ccc(C(=O)O)cc2)N3)cc1	0.1%	-0.3%	-13.9%	.

Compound activity deposited in PubChem by National Center for Advancing Translational Sciences (NCATS).
